# Results: PMC5700166
# Changes are numbered by the printed parent chain.
# Experiments:
# Experiment in all cases: protein-binding microarray (PBM); PBM: ~300 nM protein, 6 mM HEPES pH 7.8, 80 mM KCl, 0.5 mM EDTA, 0.5 mM EGTA, 6% glycerol, 35 ng/ul poly-dIdC, 1% milk, 1 h, room temperature; Ap Aiptasia and Nv Nematostella (sea anemones) / Co Capsaspora / Aq Amphimedon (sponge) / Dm Drosophila / Hu human; RHD is the Rel homology domain; high values mean tight binding
# Details in all cases: dsDNA, one strand shown
# [1] = biological target: T1, GST-Ap-NF-kB RHD (Exaiptasia pallida (Aiptasia), UniProt A0A913YAJ5 2-422)
# T1 sequence: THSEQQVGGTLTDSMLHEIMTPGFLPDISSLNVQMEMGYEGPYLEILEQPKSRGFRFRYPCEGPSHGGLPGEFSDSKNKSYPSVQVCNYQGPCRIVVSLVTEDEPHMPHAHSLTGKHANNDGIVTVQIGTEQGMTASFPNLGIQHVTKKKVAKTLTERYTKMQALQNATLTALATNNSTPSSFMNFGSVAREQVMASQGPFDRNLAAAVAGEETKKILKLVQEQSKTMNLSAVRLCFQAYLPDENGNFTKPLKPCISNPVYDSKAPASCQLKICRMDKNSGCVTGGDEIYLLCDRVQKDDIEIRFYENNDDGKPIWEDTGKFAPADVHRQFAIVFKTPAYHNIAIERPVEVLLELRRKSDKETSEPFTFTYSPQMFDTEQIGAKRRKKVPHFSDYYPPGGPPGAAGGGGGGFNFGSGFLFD
# [2] = biological target: T2, GST-Nv-NF-kB (Cys allele) (Nematostella vectensis, UniProt E5G601 2-411)
# T2 sequence: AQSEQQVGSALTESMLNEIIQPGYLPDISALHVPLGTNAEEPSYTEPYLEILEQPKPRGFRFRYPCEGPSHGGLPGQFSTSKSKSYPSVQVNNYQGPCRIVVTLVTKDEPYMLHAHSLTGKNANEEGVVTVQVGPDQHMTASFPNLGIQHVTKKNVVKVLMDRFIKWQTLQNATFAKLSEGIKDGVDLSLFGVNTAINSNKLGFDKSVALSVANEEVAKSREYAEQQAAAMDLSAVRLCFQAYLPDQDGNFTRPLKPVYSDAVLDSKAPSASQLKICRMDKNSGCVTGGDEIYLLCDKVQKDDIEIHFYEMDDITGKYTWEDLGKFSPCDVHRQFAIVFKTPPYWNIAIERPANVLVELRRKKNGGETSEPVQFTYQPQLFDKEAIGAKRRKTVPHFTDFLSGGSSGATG
# [3] = biological target: T3, GST-Nv-NF-kB (Ser allele) (Nematostella vectensis, UniProt A7UNT2 2-411)
# T3 sequence: T2 sequence with Q21R, C66S, S207N, E215Q, V217A, E225K, A268E, D399E
# [4] = biological target: T4, GST-Co-NF-kB (Capsaspora owczarzaki, UniProt F1ARL5 200-546)
# T4 sequence: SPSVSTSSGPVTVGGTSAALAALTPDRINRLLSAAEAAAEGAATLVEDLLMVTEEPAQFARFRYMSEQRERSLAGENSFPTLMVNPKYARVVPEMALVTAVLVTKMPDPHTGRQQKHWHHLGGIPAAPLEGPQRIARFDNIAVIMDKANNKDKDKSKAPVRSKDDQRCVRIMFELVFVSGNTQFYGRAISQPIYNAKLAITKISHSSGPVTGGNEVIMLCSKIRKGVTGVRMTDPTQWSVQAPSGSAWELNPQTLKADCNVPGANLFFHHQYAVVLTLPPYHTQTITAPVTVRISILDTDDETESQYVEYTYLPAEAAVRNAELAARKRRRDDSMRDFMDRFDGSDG
# [5] = biological target: T5, GST-Dm-Relish (Drosophila melanogaster, UniProt Q94527 99-473)
# T5 sequence: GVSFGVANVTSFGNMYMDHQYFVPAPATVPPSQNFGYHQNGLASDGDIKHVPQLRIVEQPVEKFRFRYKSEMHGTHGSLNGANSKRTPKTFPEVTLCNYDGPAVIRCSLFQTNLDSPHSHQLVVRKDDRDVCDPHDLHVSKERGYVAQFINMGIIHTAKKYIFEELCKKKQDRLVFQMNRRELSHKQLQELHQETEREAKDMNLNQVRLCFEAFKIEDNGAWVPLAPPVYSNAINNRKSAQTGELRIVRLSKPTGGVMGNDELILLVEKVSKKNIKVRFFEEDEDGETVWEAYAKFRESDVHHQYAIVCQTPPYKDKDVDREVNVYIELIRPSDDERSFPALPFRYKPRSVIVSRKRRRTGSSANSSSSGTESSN
# [6] = biological target: T6, GST-Aq-NF-kB (Amphimedon queenslandica, UniProt A9Y5G7 2-389)
# T6 sequence: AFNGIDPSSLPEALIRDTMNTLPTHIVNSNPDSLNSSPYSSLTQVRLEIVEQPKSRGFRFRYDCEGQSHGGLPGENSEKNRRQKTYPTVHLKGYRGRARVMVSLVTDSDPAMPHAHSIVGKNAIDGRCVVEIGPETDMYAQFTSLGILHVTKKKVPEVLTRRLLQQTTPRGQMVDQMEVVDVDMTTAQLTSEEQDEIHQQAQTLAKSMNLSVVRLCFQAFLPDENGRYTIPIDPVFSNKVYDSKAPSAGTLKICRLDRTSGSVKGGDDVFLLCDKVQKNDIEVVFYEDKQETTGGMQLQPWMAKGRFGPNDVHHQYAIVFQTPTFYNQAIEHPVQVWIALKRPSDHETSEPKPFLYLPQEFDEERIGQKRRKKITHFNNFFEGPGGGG
# [7] = biological target: GST-Hu-p50 (Homo sapiens, UniProt P19838 7-356)
# Chain of GST-Hu-p50 (P19838 7-356): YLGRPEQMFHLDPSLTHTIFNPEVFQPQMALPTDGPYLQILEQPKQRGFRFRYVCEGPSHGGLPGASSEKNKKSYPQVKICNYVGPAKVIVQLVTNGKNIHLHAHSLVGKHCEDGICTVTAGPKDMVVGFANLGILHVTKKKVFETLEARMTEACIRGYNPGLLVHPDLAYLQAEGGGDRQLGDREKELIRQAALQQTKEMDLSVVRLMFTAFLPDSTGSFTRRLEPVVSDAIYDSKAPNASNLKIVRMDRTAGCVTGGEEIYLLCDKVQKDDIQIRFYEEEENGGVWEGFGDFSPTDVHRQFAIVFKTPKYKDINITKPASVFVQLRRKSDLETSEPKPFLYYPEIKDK
Sequence,binding signal [1] [z-score],binding signal [2] [z-score],binding signal [3] [z-score],binding signal [4] [z-score],binding signal [5] [z-score],binding signal [6] [z-score],binding signal [7] [z-score]
CCGATTAACATCAGGGGGTGGGATGATGTTAATCGGGTCTTGATTCGCTTGACGCTGCTG,2.8,2.48,3.52,3.22,3.58,3.34,3.07
CCGATTAACATCAATAATTACCCTGATGTTAATCGGGTCTTGATTCGCTTGACGCTGCTG,2.91,4.26,4.81,3.12,3.09,3.72,3.55
CCGATTAACATCAAAGCTTCCCCTGATGTTAATCGGGTCTTGATTCGCTTGACGCTGCTG,5.17,6.28,7.74,7.56,3.8,4.64,5.4
CCGATTAACATCAAGACTTCCCCTGATGTTAATCGGGTCTTGATTCGCTTGACGCTGCTG,6.45,7.56,7.93,5.12,7.71,6.38,5.95
CCGATTAACATCAAAAACCCCCCTGATGTTAATCGGGTCTTGATTCGCTTGACGCTGCTG,10.5,9.26,9.71,5.82,11.3,8.84,7.78
CCGATTAACATCACGGGTTCCCCTGATGTTAATCGGGTCTTGATTCGCTTGACGCTGCTG,7.55,5.61,6.62,5.5,7.65,4.79,4.64
CCGATTAACATCAAAGATTCCCCTGATGTTAATCGGGTCTTGATTCGCTTGACGCTGCTG,8.13,10.5,11.7,8.45,7.42,7.27,6.66
CCGATTAACATCAGGAGGTCCCCTGATGTTAATCGGGTCTTGATTCGCTTGACGCTGCTG,5.22,3.71,2.14,1.57,4.16,5.29,3.18
CCGATTAACATCAAATCCCCCCATGATGTTAATCGGGTCTTGATTCGCTTGACGCTGCTG,7.89,6.31,6.65,7.39,7.66,6.36,6.55
CCGATTAACATCAAATTCCCACATGATGTTAATCGGGTCTTGATTCGCTTGACGCTGCTG,2,3.53,3.94,3.33,4.42,2.66,2.85
CCGATTAACATCAATAACCCCCCTGATGTTAATCGGGTCTTGATTCGCTTGACGCTGCTG,6.33,5.55,5.48,4.7,8.07,6.46,5.76
CCGATTAACATCAGATTCCCCCATGATGTTAATCGGGTCTTGATTCGCTTGACGCTGCTG,8.01,7.43,8.63,8.94,5.21,5.82,6.7
CCGATTAACATCAGGGGATTGGATGATGTTAATCGGGTCTTGATTCGCTTGACGCTGCTG,4.77,4.99,6.52,2.06,2.73,3.69,4.98
CCGATTAACATCAGGATACCCCCTGATGTTAATCGGGTCTTGATTCGCTTGACGCTGCTG,7.7,4.68,4.35,4.59,5.79,6.35,5.02
CCGATTAACATCACCTTTTCCCCTGATGTTAATCGGGTCTTGATTCGCTTGACGCTGCTG,6.24,6.89,8.88,8.71,2.77,4.69,5.94
CCGATTAACATCAAGAATTCCCCTGATGTTAATCGGGTCTTGATTCGCTTGACGCTGCTG,9.76,11.7,12.3,7.33,8.81,8.32,7.54
CCGATTAACATCAAAACTCCCCATGATGTTAATCGGGTCTTGATTCGCTTGACGCTGCTG,7.13,6.03,6.69,5.85,5.96,5.83,5.36
CCGATTAACATCAAGAGATCCCCTGATGTTAATCGGGTCTTGATTCGCTTGACGCTGCTG,6.49,5.71,6.22,2.3,6.47,4.97,4.57
CCGATTAACATCAAGGGGTTTTCTGATGTTAATCGGGTCTTGATTCGCTTGACGCTGCTG,7.68,7.5,6.68,1.68,7.2,6.95,6.56
CCGATTAACATCACGGGGGAATATGATGTTAATCGGGTCTTGATTCGCTTGACGCTGCTG,8.53,7.14,7.03,10.6,4.66,5.84,6.21
CCGATTAACATCAGACTTTCCCATGATGTTAATCGGGTCTTGATTCGCTTGACGCTGCTG,3,4.28,3.69,2.74,1.53,4.28,3.45
CCGATTAACATCAGGGGATTATATGATGTTAATCGGGTCTTGATTCGCTTGACGCTGCTG,7.99,9.17,9.52,4.18,6.72,7.52,6.4
CCGATTAACATCAATATTCCCCATGATGTTAATCGGGTCTTGATTCGCTTGACGCTGCTG,7.4,8.39,8.19,8.46,3.77,5.97,5.88
